Assay results taken from article PMC7862700, “An all-to-all approach to the identification of sequence-specific readers for epigenetic DNA modifications on cytosine”.

Experiments:
Experiment in all cases: DAPPL (digital affinity profiling via proximity ligation, sequencing); 10 mM Tris-HCl pH 7.5, 50 mM NaCl, 1 mM DTT, 4% glycerol, room temperature, 30 min; GST-TFs on glutathione beads, 16-mer random dsDNA library, 0.1% formaldehyde crosslink after washing; high values mean tight binding
[1] = target: T1, FLI1 (Homo sapiens, UniProt Q01543 1-452); settings: protein: recombinant; tags: N-terminal GST; dsDNA, one strand shown
T1 sequence: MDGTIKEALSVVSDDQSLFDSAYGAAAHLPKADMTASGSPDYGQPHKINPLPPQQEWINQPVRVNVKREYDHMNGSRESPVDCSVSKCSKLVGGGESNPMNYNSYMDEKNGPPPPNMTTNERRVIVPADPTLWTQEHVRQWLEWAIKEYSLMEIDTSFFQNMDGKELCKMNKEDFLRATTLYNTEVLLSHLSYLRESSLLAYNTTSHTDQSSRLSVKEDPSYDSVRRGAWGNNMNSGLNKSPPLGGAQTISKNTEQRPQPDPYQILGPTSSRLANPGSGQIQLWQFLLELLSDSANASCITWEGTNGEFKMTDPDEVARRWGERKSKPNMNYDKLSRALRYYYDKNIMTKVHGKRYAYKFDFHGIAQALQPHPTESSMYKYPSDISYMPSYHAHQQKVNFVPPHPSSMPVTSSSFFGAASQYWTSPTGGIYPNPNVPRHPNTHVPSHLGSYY
Summary of the method: (§1)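 Pools of DNA-barcoded human transcription factors, expressed in yeast as GST fusions on glutathione beads and combined with a tag-only sample, were incubated with 200 nmole of a 16-mer random double-stranded DNA library. Incubation took 30 min at room temperature in Tris/NaCl/DTT/glycerol buffer and was followed by washing, 0.1% formaldehyde crosslinking, proximity ligation (BsaI/T4 ligase, 1 h, 37 °C), PCR amplification and sequencing on an Illumina NextSeq500. Binding signal is the ratio of a hexamer's read frequency for a factor to its frequency for the tag-only sample.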

[2] = target: T2, ELK1 (Homo sapiens, UniProt P19419 1-428); settings: protein: recombinant; tags: N-terminal GST; dsDNA, one strand shown
T2 sequence: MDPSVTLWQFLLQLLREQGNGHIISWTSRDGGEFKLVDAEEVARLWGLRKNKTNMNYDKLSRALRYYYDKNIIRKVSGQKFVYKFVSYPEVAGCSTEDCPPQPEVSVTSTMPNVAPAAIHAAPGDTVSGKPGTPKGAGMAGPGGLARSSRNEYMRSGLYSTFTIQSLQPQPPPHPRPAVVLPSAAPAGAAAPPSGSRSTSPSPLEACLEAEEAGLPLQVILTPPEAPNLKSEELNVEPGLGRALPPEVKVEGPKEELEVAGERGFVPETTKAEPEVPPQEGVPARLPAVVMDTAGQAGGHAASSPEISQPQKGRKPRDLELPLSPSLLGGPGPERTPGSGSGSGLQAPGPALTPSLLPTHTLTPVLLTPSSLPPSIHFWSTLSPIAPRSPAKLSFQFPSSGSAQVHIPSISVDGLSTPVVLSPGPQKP
Summary of the method: as §1

[3] = target: T3, GABPA (Homo sapiens, UniProt Q06546 1-454); settings: protein: recombinant; tags: N-terminal GST; dsDNA, one strand shown
T3 sequence: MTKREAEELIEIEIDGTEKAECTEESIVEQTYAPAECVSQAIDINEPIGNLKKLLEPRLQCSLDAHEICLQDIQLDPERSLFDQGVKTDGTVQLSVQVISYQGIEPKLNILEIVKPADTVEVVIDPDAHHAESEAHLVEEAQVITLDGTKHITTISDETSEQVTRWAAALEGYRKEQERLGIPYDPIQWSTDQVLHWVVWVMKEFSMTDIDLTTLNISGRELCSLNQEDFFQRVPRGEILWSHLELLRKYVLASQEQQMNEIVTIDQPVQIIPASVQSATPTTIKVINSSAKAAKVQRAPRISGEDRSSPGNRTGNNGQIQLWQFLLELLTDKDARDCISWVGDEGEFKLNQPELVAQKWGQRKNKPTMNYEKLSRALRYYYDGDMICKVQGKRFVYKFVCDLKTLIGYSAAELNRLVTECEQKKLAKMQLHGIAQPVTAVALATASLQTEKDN
Summary of the method: as §1

[4] = target: T4, ERG (Homo sapiens, UniProt P11308 1-479); settings: protein: recombinant; tags: N-terminal GST; dsDNA, one strand shown
T4 sequence: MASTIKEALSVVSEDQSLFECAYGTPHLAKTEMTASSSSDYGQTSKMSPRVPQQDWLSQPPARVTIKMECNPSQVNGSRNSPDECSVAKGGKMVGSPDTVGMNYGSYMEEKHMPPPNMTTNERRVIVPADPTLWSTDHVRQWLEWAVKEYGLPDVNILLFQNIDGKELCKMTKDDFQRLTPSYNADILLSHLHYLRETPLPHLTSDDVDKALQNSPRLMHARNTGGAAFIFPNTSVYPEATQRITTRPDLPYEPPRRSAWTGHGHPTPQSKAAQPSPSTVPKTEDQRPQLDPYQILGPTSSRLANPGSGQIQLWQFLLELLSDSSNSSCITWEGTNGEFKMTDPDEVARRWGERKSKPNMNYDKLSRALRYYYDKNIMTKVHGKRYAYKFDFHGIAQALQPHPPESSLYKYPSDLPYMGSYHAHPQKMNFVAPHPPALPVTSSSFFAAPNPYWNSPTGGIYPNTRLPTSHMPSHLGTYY
Summary of the method: as §1

[5] = target: ELF1 (Homo sapiens, UniProt P32519 1-619); settings: protein: recombinant; tags: N-terminal GST; dsDNA, one strand shown
Summary of the method: as §1

[6] = target: T5, EHF (Homo sapiens, UniProt Q9NZC4 1-300); settings: protein: recombinant; tags: N-terminal GST; dsDNA, one strand shown
T5 sequence: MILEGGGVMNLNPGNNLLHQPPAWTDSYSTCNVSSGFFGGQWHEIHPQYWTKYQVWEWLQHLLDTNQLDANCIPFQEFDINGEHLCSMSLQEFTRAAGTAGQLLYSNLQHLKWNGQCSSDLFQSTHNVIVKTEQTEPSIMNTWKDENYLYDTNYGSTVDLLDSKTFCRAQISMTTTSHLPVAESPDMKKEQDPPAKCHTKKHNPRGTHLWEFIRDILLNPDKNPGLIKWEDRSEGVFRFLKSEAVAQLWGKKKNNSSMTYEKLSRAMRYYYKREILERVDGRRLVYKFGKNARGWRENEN
Summary of the method: as §1

[7] = target: SPI1 (Homo sapiens, UniProt P17947 1-270); settings: protein: recombinant; tags: N-terminal GST; dsDNA, one strand shown
Summary of the method: as §1

[8] = target: SPIB (Homo sapiens, UniProt Q01892 1-262); settings: protein: recombinant; tags: N-terminal GST; dsDNA, one strand shown
Summary of the method: as §1

[9] = target: T6, ELK3 (Homo sapiens, UniProt P41970 1-407); settings: protein: recombinant; tags: N-terminal GST; dsDNA, one strand shown
T6 sequence: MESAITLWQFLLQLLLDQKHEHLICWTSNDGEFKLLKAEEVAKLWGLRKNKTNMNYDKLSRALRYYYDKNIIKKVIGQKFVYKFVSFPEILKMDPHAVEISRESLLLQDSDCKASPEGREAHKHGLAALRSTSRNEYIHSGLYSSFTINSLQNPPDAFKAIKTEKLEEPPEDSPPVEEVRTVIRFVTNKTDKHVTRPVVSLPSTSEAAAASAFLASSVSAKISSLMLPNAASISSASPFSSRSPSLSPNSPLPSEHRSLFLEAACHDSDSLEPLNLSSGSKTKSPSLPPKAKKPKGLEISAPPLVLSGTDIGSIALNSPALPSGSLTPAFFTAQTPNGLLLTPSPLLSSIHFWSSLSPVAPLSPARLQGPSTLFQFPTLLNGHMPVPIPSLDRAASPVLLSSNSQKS
Summary of the method: as §1

[10] = target: T7, FEV (Homo sapiens, UniProt Q99581 1-238); settings: protein: recombinant; tags: N-terminal GST; dsDNA, one strand shown
T7 sequence: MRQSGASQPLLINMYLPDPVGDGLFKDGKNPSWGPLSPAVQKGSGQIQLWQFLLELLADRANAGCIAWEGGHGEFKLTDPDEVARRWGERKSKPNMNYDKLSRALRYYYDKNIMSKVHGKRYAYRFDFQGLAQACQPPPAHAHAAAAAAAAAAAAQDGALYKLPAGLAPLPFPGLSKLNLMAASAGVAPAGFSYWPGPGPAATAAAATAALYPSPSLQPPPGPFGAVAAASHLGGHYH
Summary of the method: as §1

[11] = target: ETV5 (Homo sapiens, UniProt P41161 1-510); settings: protein: recombinant; tags: N-terminal GST; dsDNA, one strand shown
Summary of the method: as §1

[12] = target: HSF1 (Homo sapiens, UniProt Q00613 1-529); settings: protein: recombinant; tags: N-terminal GST; chain copies: 3; dsDNA, one strand shown
Summary of the method: as §1

[13] = target: T8, SPIC (Homo sapiens, UniProt Q8N5J4 1-248); settings: protein: recombinant; tags: N-terminal GST; dsDNA, one strand shown
T8 sequence: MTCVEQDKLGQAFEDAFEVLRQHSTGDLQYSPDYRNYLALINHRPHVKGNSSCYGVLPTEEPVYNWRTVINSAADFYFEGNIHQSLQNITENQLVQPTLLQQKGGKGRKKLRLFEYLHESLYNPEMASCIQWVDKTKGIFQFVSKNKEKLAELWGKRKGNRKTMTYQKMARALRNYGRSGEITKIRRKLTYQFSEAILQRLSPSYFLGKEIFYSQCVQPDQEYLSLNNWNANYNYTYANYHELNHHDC
Summary of the method: as §1

[14] = target: ELF4 (Homo sapiens, UniProt Q99607 1-663); settings: protein: recombinant; tags: N-terminal GST; dsDNA, one strand shown
Summary of the method: as §1

[15] = target: T9, ELK4 (Homo sapiens, UniProt P28324-2 1-405); settings: protein: recombinant; tags: N-terminal GST; dsDNA, one strand shown
T9 sequence: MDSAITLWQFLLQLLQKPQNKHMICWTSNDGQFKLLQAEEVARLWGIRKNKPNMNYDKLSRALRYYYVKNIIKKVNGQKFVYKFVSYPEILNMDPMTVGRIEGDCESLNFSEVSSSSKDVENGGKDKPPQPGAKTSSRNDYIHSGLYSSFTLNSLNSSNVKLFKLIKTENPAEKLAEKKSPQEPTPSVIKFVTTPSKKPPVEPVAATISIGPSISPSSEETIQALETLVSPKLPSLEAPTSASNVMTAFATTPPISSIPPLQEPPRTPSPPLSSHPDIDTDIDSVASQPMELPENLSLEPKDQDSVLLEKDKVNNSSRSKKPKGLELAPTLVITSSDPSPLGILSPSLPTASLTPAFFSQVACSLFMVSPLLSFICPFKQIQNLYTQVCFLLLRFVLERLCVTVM
Summary of the method: as §1

[16] = target: T10, ETV2 (Homo sapiens, UniProt O00321 1-342); settings: protein: recombinant; tags: N-terminal GST; dsDNA, one strand shown
T10 sequence: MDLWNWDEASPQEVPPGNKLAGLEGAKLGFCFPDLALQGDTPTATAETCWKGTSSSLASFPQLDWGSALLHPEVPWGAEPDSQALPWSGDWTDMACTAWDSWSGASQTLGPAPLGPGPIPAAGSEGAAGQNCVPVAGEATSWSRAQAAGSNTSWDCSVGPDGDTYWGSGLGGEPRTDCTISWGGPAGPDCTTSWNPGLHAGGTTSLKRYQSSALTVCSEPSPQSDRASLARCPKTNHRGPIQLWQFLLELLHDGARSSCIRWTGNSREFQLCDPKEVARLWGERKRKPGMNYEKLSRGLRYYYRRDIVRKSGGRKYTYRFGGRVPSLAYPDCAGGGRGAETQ
Summary of the method: as §1

[17] = target: T11, ELF3 (Homo sapiens, UniProt P78545 1-371); settings: protein: recombinant; tags: N-terminal GST; dsDNA, one strand shown
T11 sequence: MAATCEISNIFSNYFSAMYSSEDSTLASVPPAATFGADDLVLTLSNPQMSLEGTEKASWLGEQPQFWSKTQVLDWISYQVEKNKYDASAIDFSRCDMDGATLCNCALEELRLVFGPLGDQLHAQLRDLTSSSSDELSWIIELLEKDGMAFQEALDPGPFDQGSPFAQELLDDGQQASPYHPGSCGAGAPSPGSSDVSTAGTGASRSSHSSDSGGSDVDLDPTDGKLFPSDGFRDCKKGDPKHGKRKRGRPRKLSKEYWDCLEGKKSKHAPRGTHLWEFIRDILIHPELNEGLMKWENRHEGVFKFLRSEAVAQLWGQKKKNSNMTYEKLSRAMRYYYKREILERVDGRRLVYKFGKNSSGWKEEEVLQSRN
Summary of the method: as §1

[18] = target: CRX (Homo sapiens, UniProt O43186 1-299); settings: protein: recombinant; tags: N-terminal GST; dsDNA, one strand shown
Summary of the method: as §1

[19] = target: ETV1 (Homo sapiens, UniProt P50549 1-477); settings: protein: recombinant; tags: N-terminal GST; dsDNA, one strand shown
Summary of the method: as §1

Chain of ETV5 (P41161 whole entry): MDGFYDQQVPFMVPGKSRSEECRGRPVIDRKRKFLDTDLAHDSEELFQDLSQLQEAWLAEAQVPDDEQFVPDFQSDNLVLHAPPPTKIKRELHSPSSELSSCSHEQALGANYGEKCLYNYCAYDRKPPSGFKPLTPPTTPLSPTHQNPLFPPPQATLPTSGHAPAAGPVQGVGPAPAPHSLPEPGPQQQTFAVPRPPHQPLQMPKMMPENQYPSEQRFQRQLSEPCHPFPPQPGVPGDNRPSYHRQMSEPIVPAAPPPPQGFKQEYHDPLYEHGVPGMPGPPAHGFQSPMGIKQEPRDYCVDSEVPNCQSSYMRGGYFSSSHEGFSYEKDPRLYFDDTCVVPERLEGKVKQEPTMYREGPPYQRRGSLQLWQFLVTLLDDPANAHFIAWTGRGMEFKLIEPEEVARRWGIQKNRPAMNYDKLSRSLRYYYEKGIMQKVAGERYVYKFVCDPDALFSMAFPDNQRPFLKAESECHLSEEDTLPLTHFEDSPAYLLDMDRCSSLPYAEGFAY
Chain of ELF1 (P32519 whole entry): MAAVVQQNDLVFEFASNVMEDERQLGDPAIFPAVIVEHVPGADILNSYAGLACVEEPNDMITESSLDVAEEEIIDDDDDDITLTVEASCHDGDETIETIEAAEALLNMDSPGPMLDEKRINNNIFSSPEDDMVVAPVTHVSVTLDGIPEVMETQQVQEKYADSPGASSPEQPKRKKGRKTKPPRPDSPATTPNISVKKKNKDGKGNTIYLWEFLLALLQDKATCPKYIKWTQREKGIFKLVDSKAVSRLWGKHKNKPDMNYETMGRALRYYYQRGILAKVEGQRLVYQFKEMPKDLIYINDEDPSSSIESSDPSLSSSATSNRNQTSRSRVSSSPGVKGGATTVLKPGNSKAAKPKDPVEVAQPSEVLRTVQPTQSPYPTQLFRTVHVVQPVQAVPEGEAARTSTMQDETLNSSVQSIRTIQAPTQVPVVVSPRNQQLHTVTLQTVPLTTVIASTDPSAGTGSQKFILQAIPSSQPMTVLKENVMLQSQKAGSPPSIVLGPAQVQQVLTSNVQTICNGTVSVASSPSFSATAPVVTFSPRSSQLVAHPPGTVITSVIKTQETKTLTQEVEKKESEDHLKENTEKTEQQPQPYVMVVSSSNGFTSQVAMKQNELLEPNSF
Chain of HSF1 (Q00613 whole entry): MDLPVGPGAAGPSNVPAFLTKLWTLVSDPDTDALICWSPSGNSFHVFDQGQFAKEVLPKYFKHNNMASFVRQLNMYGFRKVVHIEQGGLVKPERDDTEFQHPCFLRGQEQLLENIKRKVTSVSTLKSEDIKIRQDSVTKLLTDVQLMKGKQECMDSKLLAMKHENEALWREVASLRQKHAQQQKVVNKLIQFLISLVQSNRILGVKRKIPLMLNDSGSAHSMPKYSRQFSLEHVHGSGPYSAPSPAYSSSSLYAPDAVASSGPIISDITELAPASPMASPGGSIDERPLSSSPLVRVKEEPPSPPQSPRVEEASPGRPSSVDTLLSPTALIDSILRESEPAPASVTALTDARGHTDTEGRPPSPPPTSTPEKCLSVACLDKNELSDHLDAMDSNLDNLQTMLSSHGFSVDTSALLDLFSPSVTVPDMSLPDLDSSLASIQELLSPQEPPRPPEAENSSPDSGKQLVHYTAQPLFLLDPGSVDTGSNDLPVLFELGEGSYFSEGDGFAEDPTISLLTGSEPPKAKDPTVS
Chain of ETV1 (P50549 whole entry): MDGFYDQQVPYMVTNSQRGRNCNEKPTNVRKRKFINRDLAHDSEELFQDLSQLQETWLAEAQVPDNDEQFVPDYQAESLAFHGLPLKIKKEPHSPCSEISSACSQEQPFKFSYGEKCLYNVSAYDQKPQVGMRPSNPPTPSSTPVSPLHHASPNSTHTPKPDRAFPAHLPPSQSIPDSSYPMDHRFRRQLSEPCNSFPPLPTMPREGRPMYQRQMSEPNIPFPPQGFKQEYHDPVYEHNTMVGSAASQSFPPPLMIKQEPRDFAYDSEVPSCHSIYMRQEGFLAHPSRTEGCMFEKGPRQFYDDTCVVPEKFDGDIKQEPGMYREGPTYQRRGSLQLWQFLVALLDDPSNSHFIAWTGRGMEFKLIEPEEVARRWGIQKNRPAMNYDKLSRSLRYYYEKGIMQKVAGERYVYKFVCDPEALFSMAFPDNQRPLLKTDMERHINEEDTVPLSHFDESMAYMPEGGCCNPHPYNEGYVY
Chain of CRX (O43186 whole entry): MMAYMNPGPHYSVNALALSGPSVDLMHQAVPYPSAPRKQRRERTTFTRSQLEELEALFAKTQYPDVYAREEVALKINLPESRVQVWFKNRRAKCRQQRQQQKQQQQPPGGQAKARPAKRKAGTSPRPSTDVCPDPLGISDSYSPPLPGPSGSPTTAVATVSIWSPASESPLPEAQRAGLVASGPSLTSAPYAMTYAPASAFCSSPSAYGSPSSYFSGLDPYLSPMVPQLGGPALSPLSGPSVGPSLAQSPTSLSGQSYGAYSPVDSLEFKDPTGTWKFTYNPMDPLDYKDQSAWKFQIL
Chain of SPIB (Q01892 whole entry): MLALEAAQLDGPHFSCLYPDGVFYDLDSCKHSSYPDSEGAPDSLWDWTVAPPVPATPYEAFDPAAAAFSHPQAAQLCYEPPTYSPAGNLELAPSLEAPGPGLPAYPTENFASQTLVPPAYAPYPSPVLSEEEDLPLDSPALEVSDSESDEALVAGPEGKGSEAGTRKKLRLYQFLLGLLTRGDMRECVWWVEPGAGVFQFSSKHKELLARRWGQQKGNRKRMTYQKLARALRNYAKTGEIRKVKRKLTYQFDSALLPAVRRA
Chain of ELF4 (Q99607 whole entry): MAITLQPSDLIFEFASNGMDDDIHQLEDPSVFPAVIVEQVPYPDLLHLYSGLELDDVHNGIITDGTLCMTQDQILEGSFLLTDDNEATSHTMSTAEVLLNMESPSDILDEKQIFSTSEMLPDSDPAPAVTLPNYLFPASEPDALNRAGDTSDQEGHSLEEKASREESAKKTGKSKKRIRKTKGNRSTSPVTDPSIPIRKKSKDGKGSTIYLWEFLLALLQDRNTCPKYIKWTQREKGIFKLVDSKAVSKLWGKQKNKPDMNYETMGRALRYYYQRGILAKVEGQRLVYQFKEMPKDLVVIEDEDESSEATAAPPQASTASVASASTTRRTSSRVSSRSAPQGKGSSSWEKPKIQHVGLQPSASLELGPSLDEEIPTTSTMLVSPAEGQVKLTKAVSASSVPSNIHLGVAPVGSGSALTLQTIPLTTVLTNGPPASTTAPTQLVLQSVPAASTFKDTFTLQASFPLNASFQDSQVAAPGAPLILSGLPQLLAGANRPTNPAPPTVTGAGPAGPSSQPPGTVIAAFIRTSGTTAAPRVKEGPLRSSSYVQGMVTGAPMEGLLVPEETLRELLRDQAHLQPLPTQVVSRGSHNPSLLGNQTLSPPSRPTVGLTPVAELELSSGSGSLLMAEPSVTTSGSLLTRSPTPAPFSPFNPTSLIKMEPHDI

CTTCAC
binding signal [1]: 1.47 fold enrichment (6-mer frequency, TF over GST control) | binding signal [2]: 1.42 fold enrichment (6-mer frequency, TF over GST control) | binding signal [3]: 1.38 fold enrichment (6-mer frequency, TF over GST control) | binding signal [4]: 1.45 fold enrichment (6-mer frequency, TF over GST control) | binding signal [5]: 1.45 fold enrichment (6-mer frequency, TF over GST control) | binding signal [6]: 1.41 fold enrichment (6-mer frequency, TF over GST control) | binding signal [7]: 1.37 fold enrichment (6-mer frequency, TF over GST control) | binding signal [8]: 1.41 fold enrichment (6-mer frequency, TF over GST control) | binding signal [9]: 1.38 fold enrichment (6-mer frequency, TF over GST control) | binding signal [10]: 1.34 fold enrichment (6-mer frequency, TF over GST control) | binding signal [11]: 1.37 fold enrichment (6-mer frequency, TF over GST control) | binding signal [12]: 1.18 fold enrichment (6-mer frequency, TF over GST control) | binding signal [13]: 1.57 fold enrichment (6-mer frequency, TF over GST control) | binding signal [14]: 1.33 fold enrichment (6-mer frequency, TF over GST control) | binding signal [15]: 1.45 fold enrichment (6-mer frequency, TF over GST control) | binding signal [16]: 1.43 fold enrichment (6-mer frequency, TF over GST control) | binding signal [17]: 1.54 fold enrichment (6-mer frequency, TF over GST control) | binding signal [18]: 1.17 fold enrichment (6-mer frequency, TF over GST control) | binding signal [19]: 1.37 fold enrichment (6-mer frequency, TF over GST control)
